BRCA1 expr act – increases BRCA1 expression | MCF7-BRCA1-FFLuc reporter, luminescence, 48 h; response scale: scaled: vehicle 0%, 10 µM genistein 100% | actives 1.1% (n = 380,000) | AID 624202 | Potency, µM (doses to about 46.1 µM), hits mostly activators; note: nearly all actives have a fitted effect of over 80% in size
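Luminescence from a BRCA1-driven firefly luciferase in MCF7 cells was read after 48 h compound exposure at 37 C. Data normalized against DMSO and a 10microM genistein activation control, then curve-fitted across the titration.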
GLP-1R inv ag – acts as inverse agonist at human GLP-1 receptor; HEK293 GLP-1R CRE-luciferase, luminescence, 24 h; GLP-1R form is constitutively active; Potency, µM (highest dose often 38.3 µM), usual class: inhibitors; actives 1.6% (n = 410,000); P43220; note: nearly all actives have a fitted effect of over 55% in size
Target sequence (P43220 whole entry, looked up): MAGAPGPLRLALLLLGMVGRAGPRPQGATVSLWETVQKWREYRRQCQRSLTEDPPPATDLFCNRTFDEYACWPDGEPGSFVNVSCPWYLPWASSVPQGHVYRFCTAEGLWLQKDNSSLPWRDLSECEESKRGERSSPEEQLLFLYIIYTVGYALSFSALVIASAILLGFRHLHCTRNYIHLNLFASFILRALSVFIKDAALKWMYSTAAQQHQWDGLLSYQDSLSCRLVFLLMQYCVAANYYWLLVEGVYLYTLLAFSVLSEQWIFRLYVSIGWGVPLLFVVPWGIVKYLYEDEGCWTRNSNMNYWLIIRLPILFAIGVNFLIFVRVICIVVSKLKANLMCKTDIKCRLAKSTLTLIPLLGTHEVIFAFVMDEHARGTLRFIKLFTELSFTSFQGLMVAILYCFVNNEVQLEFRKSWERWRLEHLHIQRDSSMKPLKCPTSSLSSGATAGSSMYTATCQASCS
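GLP-1R inverse agonism mode: basal reporter luminescence in engineered HEK293 cells measured after one day of compound exposure at 37 deg C, with a 12 min room-temperature detection step.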
GLP-1R agonist – agonists of human GLP-1 receptor; HEK293 GLP-1R CRE-luciferase, luminescence, 4-6 h; cells express a hypersensitive GLP-1R form; Potency, µM (series often up to 45.6 µM), usual class: activators; actives 0.007% (n = 380,000); AID 624172
GLP1R cytotox – cytotoxicity counter-screen for GLP-1 receptor inverse agonists; HEK293 cAMP-luciferase reporter cells, luminescence, 24 h; Potency, µM (highest dose often 38.3 µM), actives largely listed as inhibitors; actives 0.13% (n = 410,000); AID 624418;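 note: loss of luciferase light is scored as toxicity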
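To flag toxic compounds, the library was rerun on cells for 24 hr at 37 deg C and 5% CO2. Viability-linked luminescence was captured 12 min after adding luciferase detection reagent.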
Each line names hits and unclear results; the compound was inactive in the other large screens. An excerpt weighted towards active compounds, which were near 2.6% of everything screened. Calls come from the whole dose curve; as a rule, active = well fitted curve in the direction sought with a large enough effect; inconclusive = small, poorly fitted or top-dose-only effect, or another doubt; inactive = no such curve, though single readings can be large; an effect the other way counts as inactive or inconclusive.

CC(C)(C)CC(C)(C)c1ccc(O)c(CN2CCN(CCC#N)CC2)c1	GLP-1R inv ag 11.2µM
CCOC(=O)[C@H]1[C@H]2COc3cc(OC)ccc3[C@@H]2N2C(=O)CN(CCc3c[nH]c4ccccc34)C(=O)[C@@]12C	none
CCCCCc1ccc(-c2cn(Cc3ccc(C)cc3)nn2)cc1	none
COC(=O)c1sc(NC(=O)COc2ccc(OC)cc2)nc1C	none
CN(CC(=O)Nc1ccc(F)cc1)C(=O)c1cc2c(s1)CCCCC2	GLP-1R inv ag 10µM
COc1ccc(N2CCN(C(=O)c3oc4ccccc4c3NC(=O)Cc3cccc(OC)c3)CC2)cc1	GLP-1R inv ag 8.91µM
O=C(NC1CCCCC1)c1ccc2c(c1)N(Cc1cccc(Cl)c1)C(=O)c1ccccc1S2(=O)=O	none (no result: BRCA1 expr act, GLP-1R agonist)
CC(C)=CCCC(C)CN1CCC(N2CCC(C(=O)N3CCOCC3)CC2)CC1 (centres undefined)	GLP-1R inv ag 2.51µM
CCSc1nnc(NC(=O)c2cc3c(s2)CCCC3)s1	BRCA1 expr act 7.94µM
COc1ccccc1-c1cc(C(=O)Nc2c(C)nn(Cc3ccc(Cl)cc3)c2C)no1	none (no result: BRCA1 expr act, GLP-1R agonist)
COC(=O)c1cc2c(-c3ccccc3)cc3ccccn3c-2c1C(=O)OC	GLP-1R inv ag 7.9µM, GLP1R cytotox inconclusive
CN(C(=S)Nc1ccc(SC(F)F)cc1)C(c1ccccc1)c1ccccc1	GLP-1R inv ag inconclusive
CN(CCOc1ccc(Br)cc1)CC(O)COc1ccc(C#N)cc1 (centres undefined)	GLP-1R inv ag 4.5µM
COc1ccc2[nH]c3c(NCCC4=CCCCC4)ncnc3c2c1	GLP-1R inv ag 5.01µM, GLP1R cytotox inconclusive
Cc1cccc(-c2nc(C#N)c(N3CCCCC3)o2)c1	BRCA1 expr act inconclusive
O=C(NCc1ccccc1)C(c1ccccc1)n1c(-c2ccccn2)nc2ccccc21 (centres undefined)	GLP-1R inv ag 7.9µM (no result: BRCA1 expr act, GLP-1R agonist)
COc1ccccc1OCCn1c(CCNC(=O)C2CCCCC2)nc2ccccc21	none (no result: GLP-1R inv ag, GLP-1R agonist, GLP1R cytotox)
CC(C)(C)C(=O)NCCc1nc2ccccc2n1CCCCOc1ccc(Cl)cc1	GLP-1R inv ag 10µM (no result: BRCA1 expr act, GLP-1R agonist)
COC(=O)c1[nH]c2ccc(C)cc2c1NS(=O)(=O)c1ccc(F)c(C)c1	GLP-1R inv ag 10µM
N=c1c(S(=O)(=O)c2ccccc2)cc2c(=O)n3ccccc3nc2n1C1CCCCC1	GLP-1R inv ag 10µM
C(=N\Nc1nc2ccccc2[nH]1)/c1ccc2c(c1)OCO2	BRCA1 expr act 13µM, GLP-1R inv ag inconclusive, GLP1R cytotox inconclusive
Cc1cc(F)ccc1S(=O)(=O)Nc1nc2ccccc2nc1Cl	GLP-1R inv ag inconclusive
c1ccc2c(c1)OC(CCCN1CCCCC1)c1ccccc1S2 (centres undefined)	GLP-1R inv ag 7.94µM
Nc1cc(Cl)nc(N/N=C/c2ccccc2[N+](=O)[O-])n1	BRCA1 expr act 11µM
CC(CNC(=O)c1cnn(-c2ccc(F)cc2)c1-n1cccc1)c1ccccc1 (centres undefined)	GLP-1R inv ag 10µM
CCCNC(=O)C(Cc1ccccc1C)NC(=O)c1ccc(C#N)cc1 (centres undefined)	GLP1R cytotox 2.51µM
COc1ccc(-c2coc3cc(O)ccc3c2=O)cc1OC	BRCA1 expr act inconclusive
NC(=O)c1cc2cc(Cl)ccc2o/c1=N/NC(=O)c1cccs1	none
O=C(O)c1ccc2oc(SCC(=O)N3CCCCC3)nc2c1	BRCA1 expr act 7.1µM
O=C(Cn1ccsc1=NC(=O)C(F)(F)F)c1ccccc1	BRCA1 expr act 7.9µM
COc1cccc2cc(C(=O)Nc3cc(C)cc(C)c3)/c(=N/NS(=O)(=O)c3ccccc3)oc12	none
CCOc1ccc(NC(=O)CN2CCN(Cc3ccccc3)S2(=O)=O)cc1	none (no result: BRCA1 expr act, GLP-1R agonist)
Cc1ccc(C)c(C(=O)Nc2cc(C)nn2-c2nc(C)cc(C)n2)c1	GLP-1R inv ag inconclusive, GLP1R cytotox 1.78µM
COc1ccc(S(=O)(=O)N2CCN(c3nc(-c4cccs4)nc4ccccc34)CC2)cc1OC	none (no result: GLP-1R inv ag, GLP-1R agonist, GLP1R cytotox)
CCOC(=O)c1ccccc1NC1c2ccccc2C(=O)N1c1cc(C)ccn1 (centres undefined)	GLP-1R inv ag 13µM
CCOc1ccc(C(=O)NCCS(=O)(=O)N2CCN(c3cccc(Cl)c3)CC2)cc1	none
COc1ccc(NC(=O)c2cc3ccccc3o/c2=N\NS(=O)(=O)c2ccc(C)cc2)cc1	BRCA1 expr act 5.01µM
CCCCOc1ccc(C(=S)N2CCC(C(N)=O)CC2)cc1	BRCA1 expr act 4µM
O=[N+]([O-])c1ccccc1OCCCn1cnc2ccccc21	BRCA1 expr act 2µM
CN1OC[C@@H]2CN[C@H](c3ccc(-c4cccc(F)c4)cc3)C[C@@H]21	BRCA1 expr act 11.2µM
Cc1ccc(SC[C@H](Cc2ccccc2)N2CC[C@@H](C)CCC2=O)cc1	GLP-1R inv ag 10µM

Screens: PubChem BioAssay, National Center for Advancing Translational Sciences (NCATS)
